Measured values as given in PubChem BioAssay (NCI).
This is part of a sample that, as a whole, favours compounds with a hit. Of some 83,000 tested, about 20% had one in any assay.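 48-hour exposure, single concentration, 96-well plates; percent growth endpoint where 0 means no net growth. Active: below 10.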 A number with no mark means an inactive call. Active and inactive are the calls of the source.

Tests used:
Experiment in all cases: NCI-60 one-dose screen, 48 h (100 = growth as untreated, 0 = no growth, -100 = all killed)
Settings in all cases: 10 µM unless noted
NCI-H23 lung = system: NCI-H23 lung
NCI-H226 lung = system: NCI-H226 lung
NCI-H322M lung = system: NCI-H322M lung
HOP-62 NSCLC = system: HOP-62 NSCLC
NCI-H460 lung = system: NCI-H460 lung
HOP-92 NSCLC = system: HOP-92 NSCLC
NCI-H522 lung = system: NCI-H522 lung
A549/ATCC NSCLC = system: A549/ATCC NSCLC
786-0 renal = system: 786-0 renal
COLO 205 colon = system: COLO 205 colon
DU-145 prostate = system: DU-145 prostate
K-562 leukemia = system: K-562 leukemia
MALME-3M melanoma = system: MALME-3M melanoma
MDA-MB-231 breast = system: MDA-MB-231 breast
RXF 393 renal = system: RXF 393 renal
SF-268 CNS = system: SF-268 CNS
SF-295 CNS = system: SF-295 CNS
SF-539 CNS = system: SF-539 CNS
UACC-257 melanoma = system: UACC-257 melanoma
M14 melanoma = system: M14 melanoma

SMILES	growth (NCI-H23 lung)	growth (NCI-H226 lung) [%]	growth (NCI-H322M lung) [%]	growth (HOP-62 NSCLC) [%]	growth (NCI-H460 lung)	growth (HOP-92 NSCLC)	growth (NCI-H522 lung)	growth (A549/ATCC NSCLC)	growth (786-0 renal)	growth (COLO 205 colon)	growth (DU-145 prostate)	growth (K-562 leukemia)	growth (MALME-3M melanoma)	growth (MDA-MB-231 breast)	growth (RXF 393 renal)	growth (SF-268 CNS)	growth (SF-295 CNS)	growth (SF-539 CNS)	growth (UACC-257 melanoma)	growth (M14 melanoma)
CC(=O)Oc1ccc(/C=C/C(=O)N[C@@H](Cc2ccccc2)C(O)C(=O)NCc2ccccc2)cc1OC(C)=O (stereo not given in full)	93.3%	102	83.4	95.2	56%	90%	17.2%	87.7%	81.6%	91.1%	90.5%	77.1%	87.4%	72.7%	104%	68%	100%	71.2%	90.8%	85.3%
CN(C)c1ccnc(CNCCSC2(c3ccc(C(F)(F)F)cc3)c3ccccc3C=Cc3ccccc32)c1	-39.1% (active)	25.9	42.9	17.2	-89.4% (active)	-10.1% (active)	-64.9% (active)	2.72% (active)	-22.4% (active)	-82.3% (active)	3.69% (active)	-11.1% (active)	-89.7% (active)	-48% (active)	-26.7% (active)	7.1% (active)	-90.6% (active)	-96.8% (active)	-20.6% (active)	-74.7% (active)
O=C1c2c(c3c4cc(F)ccc4oc3c3[nH]c4ccc(Br)cc4c23)C(=O)N1O	7.64% (active)	61.8	79.4	19.4	5.53% (active)	-39.4% (active)	-18% (active)	69.2%	15.5%	67.9%	24.6%	40.3%	7.44% (active)	66.4%	29.2%	2.64% (active)	20%	-10.9% (active)	88.5%	14.3%
COc1cc(/C=C/C(=O)c2ccc(C)cc2)ccc1Oc1nc(Nc2ccc(F)cc2)nc(N(C)C)n1	39%	61.9	74.1	86.4	34.4%	52.7%	44.8%	60%	37.5%	86.8%	50.1%	26.8%	69%	31.2%	47.8%	47.1%	30%	-31.9% (active)	41.3%	56.9%
CC(=O)Nc1ccc(-c2nc3cc(-c4ccc(O)cc4)ccc3n2C)cc1	59.2%	90.1	65.4	83.8	33.8%	36.4%	1.22% (active)	69.7%	50.3%	71.3%	54.9%	15.5%	68.4%	53.4%	66.7%	68.1%	47.1%	49.2%	80.8%	63.9%
C/C(=N\N=C\c1cc([N+](=O)[O-])ccc1Cl)c1ccc2c(c1)Nc1ccccc1S2	54.7%	53	37.3	15.7	9.18% (active)	54.1%	60.3%	29.3%	21.1%	61.3%	84.2%	57.1%	74.2%	49.9%	62.8%	80.4%	-28% (active)	58.1%	81.5%	88.2%
COc1ccc(-c2c(Nn3cnnn3)no[n+]2[O-])cc1	58.9%	83.2	63.5	75.2	39.5%	26%	-14.3% (active)	67.1%	53.6%	55.1%	63.1%	30.2%	62.2%	38.8%	42.5%	66.3%	51.6%	56.3%	71.8%	59.9%
COc1ccc2[nH]cc(-c3nnc(N)nc3-c3c[nH]c4ncc(Br)cc34)c2c1	92.2%	73.1	81.3	75.8	80.1%	106%	84.2%	98.2%	74.8%	132%	92.6%	74.1%	92.5%	73.4%	79.2%	85.5%	82%	70.7%	127%	97.6%
